# LmPK inhibitor: qHTS Assay for Inhibitors of Leishmania Mexicana Pyruvate Kinase (LmPK) | Q27686 | purified LmPK, Kinase-Glo ATP luminescence, 1 h | Potency, µM (highest dose often 57.5 µM), inactives show at the top dose activity change, negative = inhibition, hits mostly inhibitors | 290,000 compounds, 0.37% hits; further: potency means the concentration at half of the fitted maximal effect; on the % scale 0 is the no-effect control and ±100 the full control effect
# Target sequence (Q27686 whole entry, looked up): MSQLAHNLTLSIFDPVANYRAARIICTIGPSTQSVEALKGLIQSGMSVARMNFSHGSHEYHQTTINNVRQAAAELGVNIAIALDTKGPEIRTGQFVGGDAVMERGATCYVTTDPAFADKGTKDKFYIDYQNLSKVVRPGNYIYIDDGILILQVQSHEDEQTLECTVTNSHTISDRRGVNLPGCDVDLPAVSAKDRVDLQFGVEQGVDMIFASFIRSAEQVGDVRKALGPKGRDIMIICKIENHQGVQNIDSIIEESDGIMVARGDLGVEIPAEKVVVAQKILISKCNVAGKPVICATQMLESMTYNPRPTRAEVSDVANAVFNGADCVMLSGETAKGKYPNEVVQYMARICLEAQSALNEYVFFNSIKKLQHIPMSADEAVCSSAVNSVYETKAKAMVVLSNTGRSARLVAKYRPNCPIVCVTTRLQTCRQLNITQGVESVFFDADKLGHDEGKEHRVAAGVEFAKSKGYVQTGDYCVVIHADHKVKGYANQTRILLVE
#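 Purified LmPK (0.1 nM) with 0.5 mM PEP and 0.1 mM ADP in imidazole buffer pH 7.2 with MgCl2/KCl, 1 h at room temperature. ATP formed was read by luciferase luminescence and normalized to no-enzyme and uninhibited controls.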
# Cycloheximide cs: Cycloheximide Counterscreen for Small Molecule Inhibitors of Shiga Toxin; cell reporter, cycloheximide protein synthesis inhibition counterscreen; max response, %; 300,000 compounds, 12% hits; AID 2314, 2010; in the data active means max response mostly above about 13%, no sharp cut-off; inactive means mostly below about 14%; further: read at 38.3 µM for the half of the compounds with a filed dose; 0% is about no effect
# Shiga toxin inh: A qHTS for Small Molecule Inhibitors of Shiga Toxin. Vero cells, Shiga toxin protein synthesis inhibition reporter. inhibition, % at 38.7 µM. 290,000 compounds, 9.2% hits; in the data active means inhibition mostly above about 28%, no sharp cut-off; inactive means mostly below about 43%; further: 0% is about no effect
# Pf growth 96h: Primary qHTS for delayed death inhibitors of the malarial parasite plastid, 96 hour incubation | P. falciparum luciferase reporter growth, 96 h | Potency, µM (doses to about 28.7 µM), for inactives: at the highest dose activity change, negative = inhibition, most hits filed as inhibitors | 320,000 compounds, 6.9% hits | AID 504834, 2011; further: potency means the concentration at half of the fitted maximal effect; on the % scale 0 is the no-effect control and ±100 the full control effect
#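 96 h incubation, 37 C, 5% CO2, of luciferase-reporter P. falciparum-infected RBCs (2% hematocrit, 0.05% parasitemia final) with test compounds; endpoint luminescence.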
# Pf growth 48h: Primary qHTS for delayed death inhibitors of the malarial parasite plastid, 48 hour incubation; P. falciparum luciferase growth in erythrocytes, 48 h; 310,000 compounds, 5.9% hits; Potency, µM (series often up to 28.7 µM), for the others: at the highest dose activity change, negative = inhibition, hits mostly inhibitors; further: potency means the concentration at half of the fitted maximal effect; on the % scale 0 is the no-effect control and ±100 the full control effect
#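 A one-generation exposure of luciferase-tagged malaria parasites in RPMI 1640/Albumax erythrocyte culture, 37 C and 5% CO2. Inhibition is inferred from decreased luminescence after adding detection reagent.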
# The depositor's hits bear a star; ? = inconclusive; nt = no result given; + = active, no number; [ ] = dose if it differs, or a comment. Most compounds without a hit are left out; they make up all but 22% or so of the library. Unless noted, the call rests on the fitted dose curve; in most records, active means well fitted inhibition curve with a large enough effect; inconclusive means small, poorly fitted or top-dose-only effect, or another doubt; inactive means no such curve, though single readings can be large or run the other way.
SMILES,LmPK inhibitor,Cycloheximide cs,Shiga toxin inh,Pf growth 96h,Pf growth 48h
COC(=O)CN(c1cccc(OC)c1)S(C)(=O)=O,3%,1,27,5.9µM*,7%
O=C(Cc1ccccc1)Nc1ccc(NC(=O)C2CCCCC2)nc1,5%,-3,4,?,-10%
Cc1ccsc1/C=N/NC(=S)NCc1ccccc1,-4%,21,13,-24%,2.9µM*
O=C(NCc1ccco1)/C(=C/c1ccc(C(F)(F)F)cc1)c1nc2ccccc2[nH]1,4%,59*,12*,?,-6%
CC1CCC(C(C)C)C(OC(=O)Cn2c(COc3ccccc3)[n+](C)c3ccccc32)C1 (configuration not stated),3%,-2,-12,2.3µM*,1.7µM*
Cc1ccc(C2(CCNC(C)c3cccs3)CCOC(C(C)C)C2)cc1 (configuration not stated),-1%,-1,-13,?,?
CCN(CC)c1ccc(NC(=O)CSc2nnc(N)s2)cc1C,2%,-3,-2,?,nt
Cn1nccc1NC(=O)Nc1cccc(Cl)c1Cl,1%,7,6,32%,35%
CC1(C)C(CSc2nc3ccccc3[nH]2)C1(Cl)Cl (configuration not stated),5%,27,72*,?,5%
O=C(CSCc1ccc(F)cc1)N1CCOCC1,17%,58*,82*,91%,nt
O=C(NCCN1CCOCC1)c1cc(Cl)ccc1[N+](=O)[O-],1%,-8,-17,?,-6%
COc1ccc(N2CC(O)=C(c3nc4ccccc4s3)C2=N)cc1,3%,20*,68,3%,-18%
CCC(C(=O)NCc1ccncc1)c1ccccc1 (configuration not stated),-4%,1,-15,10µM*,21%
CCOC(=O)N1CCN(S(=O)(=O)c2c(C)nc3scc(C)n3c2=O)CC1,-3%,-3,-4,13%,?
COc1ccc(NC(=O)COC(C)=O)cc1OC,15%,-2,-7,12%,?
CCc1ccc(CN(C)C(=O)c2cc(COc3cccc(C(F)(F)F)c3)on2)nc1,2%,14,39,?,?
COC(=O)c1ccc(N2C(=O)CC(N(C)Cc3ccccc3)C2=O)cc1 (configuration not stated),0%,1,-11,0.29µM*,14%
O=C(CCn1ccc2ccccc21)Nc1ccc(N2CCOCC2)cc1,0%,2,-13,?,13µM*
Brc1ccc(Nc2ncnc3[nH]ncc23)cc1,0%,11,22,8%,17%
COc1cccc(CNC(=O)CCc2ccc(OC)c(OC)c2)c1,-4%,-1,-3,-2%,nt
CC(C)c1ccccc1NC(=O)c1cccc(NC(=O)c2ccccc2)c1,-8%,-3,-11,nt,?
COc1cc2ncnc(NCc3cccs3)c2cc1OC,0%,11,49,-24%,?
CCCCCC(C)NC(=O)c1cc(S(=O)(=O)N2CCCCC2)ccc1N1CCOCC1 (configuration not stated),nt,nt,nt,?,13µM*
COc1ccc(CNC(=O)C(=O)NCCC2CCCCN2S(=O)(=O)c2ccccc2)cc1 (configuration not stated),nt,nt,nt,?,12µM*
Cc1ccc(S(=O)(=O)c2nc(-c3ccccc3Cl)oc2N(C)C)cc1,-10%,57*,86*,?,132%
SMILES,LmPK inhibitor,Cycloheximide cs,Shiga toxin inh,Pf growth 96h,Pf growth 48h
CCn1cc([N+](=O)[O-])c(C(=O)N2N=C(c3ccc(Cl)c(Cl)c3)CC2c2ccccc2O)n1 (configuration not stated),2%,11,-2,?,3.7µM*
Fc1ccccc1-c1n[nH]c(=S)n1/N=C/c1c[nH]c2ccccc12,10µM*,-2,19,7%,-4%
O=C(N/N=C/c1ccc(-c2ccccc2[N+](=O)[O-])o1)c1cccnc1,-10%,16*,6,31%,1%
CC(CNC(=O)c1cc(Cl)ccc1[N+](=O)[O-])NC(=O)c1cc(Cl)ccc1[N+](=O)[O-] (configuration not stated),6%,4,-21,32%,7%
COc1cccc(C(=O)OCC(=O)NCCNC(=O)COC(=O)c2cccc(OC)c2OC)c1OC,-2%,-1,14,37%,40%
CC(C)Oc1ccc(CNS(=O)(=O)c2csc(C(N)=O)c2)cc1,9%,-1,-4,1%,6.6µM*
C=CCNC(=O)c1sc(=S)n(-c2ccc(C(=O)OCC)cc2)c1N,-2%,-3,-6,2.9µM*,11%
O=C(NCc1ccc(F)cc1Cl)C1CCN(S(=O)(=O)N2CCCCC2)CC1,7%,5,-7,3.3µM*,-18%
O=C(NCCCO)C(=O)NCc1ccccn1,5%,2,3,22%,9%
Cc1ccc(NC(=O)CN2C(=O)c3ccccc3S2(=O)=O)cc1C,0%,11*,11,-6%,16%
O=C(O)COc1ccccc1/C=N/NC(=O)CSc1nc2ccccc2n1Cc1ccc(Cl)cc1,4%,6,12,?,15µM*
CN(C)CCN1C(=O)C(=O)/C(=C(/O)c2ccc3c(c2)OCCO3)C1c1ccccn1 (configuration not stated),-1%,42*,102*,55%,62%
CCCOC(=O)c1ccc(NC(=O)Cc2cccs2)cc1,5%,35*,51*,9%,13%
CC(=O)c1ccc(-c2c(C)cc3oc(=O)cc(-c4ccccc4)c3c2C)cc1,nt,30*,+,nt,nt
CC(C)n1ncc2c(C(=O)NCCc3ccc(S(N)(=O)=O)cc3)cc(C3CC3)nc21,nt,nt,nt,?,-7%
CCN(CC)S(=O)(=O)c1ccc(C)c(NS(=O)(=O)c2cc(/C=C/C(=O)O)cc(OC)c2OC)c1,2%,1,23,?,4%
O=C(Nc1nnc(-c2ccccc2F)s1)C1CCCO1 (configuration not stated),-6%,39*,64*,2%,454%
COc1cccc(C(=O)NC2CCCC2)c1,-2%,7,43,4.7µM*,14%
O=C(NNC(=S)NCc1ccc(Cl)cc1)c1cccnc1,-1%,-1,-1,8%,11%
C=CCN(C(C(=O)OC)C(C)C)S(=O)(=O)C=C (configuration not stated),nt,-3,-2,nt,nt
O=C(/C=C/c1ccccc1Cl)NCc1ccco1,5%,43*,63*,?,?
O=C(Oc1oc(-c2ccco2)nc1C=Nc1ccc(Cl)cc1)c1ccco1,6%,23*,51*,214%,42%
